Measurements as given in the supplement of paper PMC6555819.

Assays:
Experiment in all cases: PBM binding z-score (relative to random genomic background probes); higher = stronger binding; sequences stand for … in GC…GCGATTGACAGCGTAGAATGAAGG
[1] = tested on: PPARg:RXRa DBDmut IVT, anti-RXR (DBD mutation: RXRa K156A/R161A, NR concentration 270 nM, RXRa partner concentration 90 nM)
Summary of the method: (§1)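 Custom Agilent 4×180K protein-binding microarrays carried double-stranded probes, each with a 34-nt variable region. These regions held direct-repeat seeds, single-nucleotide variants, half-site ablations and random human genomic background sequences. Ligand-free nuclear receptor dimers were incubated on the arrays for 1 h, antibodies against each partner (one per run) detected binding, and scanned fluorescence was regression-normalized. Binding z-scores take the random background probes as reference.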

[2] = tested on: PPARg:RXRa IVT, anti-PPARg (NR concentration 270 nM, RXRa partner concentration 90 nM)
Summary of the method: as §1

[3] = tested on: PPARg DBDmut:RXRa IVT, anti-PPARg (DBD mutation: PPARg1 K132A/R137A, NR concentration 270 nM, RXRa partner concentration 90 nM)
Summary of the method: as §1

[4] = tested on: PPARg DBDmut IVT, anti-PPARg (DBD mutation: PPARg1 K132A/R137A, NR concentration 270 nM)
Summary of the method: as §1

[5] = tested on: PPARg homodimer (NR concentration 180 nM)
Summary of the method: as §1

[6] = tested on: PXR:RXRa (NR concentration 270 nM, RXRa partner concentration 90 nM)
Summary of the method: as §1

[7] = tested on: PXR homodimer (NR concentration 270 nM)
Summary of the method: as §1

[8] = tested on: RARa:RXR (NR concentration 270 nM, RXRa partner concentration 90 nM)
Summary of the method: as §1

[9] = tested on: RARa homodimer (NR concentration 270 nM)
Summary of the method: as §1

[10] = tested on: RARb:RXRa (NR concentration 270 nM, RXRa partner concentration 90 nM)
Summary of the method: as §1

Sequence | PBM binding z-score [1] | PBM binding z-score [2] | PBM binding z-score [3] | PBM binding z-score [4] | PBM binding z-score [5] | PBM binding z-score [6] | PBM binding z-score [7] | PBM binding z-score [8] | PBM binding z-score [9] | PBM binding z-score [10]
CCTCGGAGGACAACATGAGGTCAGAGCTGCCAGA | 0.44 | 0.437 | -0.816 | -1.02 | 1.69 | 2.8 | 0.437 | 2.67 | 0.194 | 3.04
TGTTGTAGATCAACAGGAGGTTAAGAAAGATCGA | -0.279 | 0.51 | 0.32 | 0.601 | 0.107 | 0.714 | -0.0905 | 0.912 | -0.122 | 0.386
ACTAGCAGGCCCAGGGTCACTCAAGATTAGTCCG | -0.868 | 0.714 | -0.322 | -0.342 | 0.073 | 2.4 | 0.0496 | 2.75 | -0.377 | 2.27
CAATCTAGGTCAAGGTCAAAGTCGGTTTGTGCCA | 8.63 | 8.84 | 5.16 | 1.26 | 4.33 | 5.3 | 1.93 | 5.63 | 1.12 | 4.9
TCGAGTAGGTTAGGGGCATTAAGAATGGCGTCGA | 2.21 | 1.23 | -0.687 | -1.11 | 0.475 | 0.596 | 0.671 | 0.713 | -0.193 | 1.04
TCTCGGAGGACACGAAGGTCAGGGCTTTCCAGAG | 1.37 | 0.884 | -0.402 | -1.18 | 1.07 | 1.89 | 0.452 | 2.52 | -0.205 | 3.48
TCTGCTAGGTCAACTATGGTCAGCTAATCTGCTA | 3.77 | 4.24 | 0.825 | 0.277 | 1.55 | 2.47 | -0.42 | 2.76 | 0.288 | 4.38
CGAACGAGGGCATGAGTTGATAGCCAATGCCGAT | 3.14 | 2.29 | 0.281 | -0.251 | 0.292 | 0.342 | -0.25 | 0.497 | -0.133 | 2.01
TCTTGTCGATCAAGCAGGTTAAGAAAGCCTGAGT | 0.974 | 0.231 | -0.395 | 0.403 | -0.519 | 0.505 | -0.0537 | 0.33 | -0.429 | 0.222
TCTAGTTGGTCAAAGCTCACACACTCGAAATGCG | 2.36 | 1.86 | 0.492 | 0.777 | 1.1 | 0.532 | -0.0371 | 0.758 | 0.56 | 1.01
CCTAGTTGCTCAAGGTCACACACGCTATAGGTAC | 1.51 | 2.33 | 0.625 | 0.725 | 3.56 | 4.21 | 2.68 | 4.4 | 2.45 | 3.97
TCTAGTTGGTCATAGGTCACACACTCGAAATGCG | 2.59 | 4.4 | 1.15 | 1.18 | 3.12 | 3.48 | 1.07 | 4.39 | 1.88 | 3.22
TCATATAGGTAAATGCTATGTGAAAGTCCGATCT | 3.59 | 2.05 | 1.25 | 1.39 | 0.542 | 0.621 | -0.0684 | 0.813 | 1.29 | 0.304
GCAGCCAGGTGAAACGCAGGTAACTCAGGGTGGC | 1.32 | 1 | -1.26 | -1.53 | -1.44 | -0.698 | -1.29 | 0.121 | -2.03 | 0.362
TCGAGTAGGTTAGTCGGGGGATTCAGCCAACATA | 2.61 | 3.13 | 3.86 | 5.11 | 0.49 | 0.855 | 0.0667 | 0.615 | 0.264 | 0.779
ATCGAAAGGTCGAGGTTAGTATAGAGAAAGGGAA | 0.147 | 1.68 | 0.823 | 1.11 | 3.22 | 2.65 | 0.569 | 3.81 | 1.39 | 4.09
CCTTACGGGTCACGGACAGGTTATAGCATTTGGA | 3.87 | 4.87 | 1.03 | 2.15 | 5.94 | 4.82 | 0.261 | 6.3 | 2.04 | 4.37
CAAACTAGGTCCCCGGAAGGTCAAAGTCCGCATG | 4 | 4.13 | 0.31 | 0.647 | 3.1 | 3.72 | 1.36 | 3.99 | 0.686 | 3.24
CCTACTGGGCCACGAAAGGTCATTGAGTCAGTGA | 5.96 | 6.12 | 0.241 | -0.3 | 3.76 | 5.49 | 1.93 | 5.72 | 1.51 | 4.04
